The record followed here is PubChem BioAssay (NCI).

Common to all, as to experiment: NCI-60 one-dose screen, 48 h (100 = growth as untreated, 0 = no growth, -100 = all killed)
The subject of one assay is HCT-15 colon. To be noted: 10 µM unless noted.
The subject of the next assay is HT29 colon. To be noted: 10 µM unless noted.
A further assay relates to SNB-75 CNS. To be noted: 10 µM unless noted.
The subject of another assay is SNB-19 CNS. The settings on record: 10 µM unless noted.
Another assay concerns U251 CNS. To be noted: 10 µM unless noted.
The next assay has as its system PC-3 prostate. To be noted: 10 µM unless noted.
A further assay relates to SK-MEL-5 melanoma. The settings on record: 10 µM unless noted.
In a further assay the test system is UACC-62 melanoma. To be noted: 10 µM unless noted.
The next assay relates to LOX IMVI melanoma. The settings on record: 10 µM unless noted.
For another assay, the system named is SK-MEL-28 melanoma. To be noted: 10 µM unless noted.
The subject of the next assay is SK-MEL-2 melanoma. The settings on record: 10 µM.
In another assay the test system is EKVX NSCLC. To be noted: 10 µM unless noted.
The subject of another assay is SN12C renal. The settings on record: 10 µM unless noted.
The subject of another assay is UO-31 renal. To be noted: 10 µM unless noted.
The next assay concerns TK-10 renal. To be noted: 10 µM unless noted.
The subject of a further assay is ACHN renal. The settings on record: 10 µM unless noted.
In a further assay the test system is A498 renal. The settings on record: 10 µM unless noted.
The subject of a further assay is MOLT-4 leukemia. To be noted: 10 µM unless noted.
Another assay relates to CAKI-1 renal. To be noted: 10 µM unless noted.
Another assay deals with CCRF-CEM leukemia. The settings on record: 10 µM unless noted.

This is part of a sample that, as a whole, favours compounds with a hit. Of some 83,000 tested, about 20% had one in any assay.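 Treatment: one concentration, 48 hours, 96-well format. Scoring: percent growth, with anything below 10 considered active.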 A number with no mark means an inactive call. Activity calls are given as the source filed them.

Regarding `CC(=Nc1ccccc1)C1=C(O)C(Cc2ccc(O)cc2)NC1=O` (configuration not stated), the growth is 12.1% in the assay with HCT-15 colon; 1.34% (active) in the assay on HT29 colon; 15.2% with SNB-75 CNS; 34% in the assay with SNB-19 CNS; 12.8% in the assay on U251 CNS; 15.7% in the assay with PC-3 prostate. For the same compound, the growth was -44% (active) in the assay with SK-MEL-5 melanoma; 28.6% in the assay on UACC-62 melanoma; 19.2% in the assay on LOX IMVI melanoma; 40% with SK-MEL-28 melanoma; 42.2% with SK-MEL-2 melanoma; 20.4% in the assay with EKVX NSCLC. For the same compound, the growth with SN12C renal is 43.5%; with UO-31 renal, 42.3%; in the assay with TK-10 renal it was 68.2%; in the assay with ACHN renal, 33.2%; with A498 renal, -25.6% (active); in the assay with MOLT-4 leukemia, -3.04% (active).
In the case of `CC(=O)OC1Oc2ccccc2-c2oc(=O)c(-c3cc4ccc(N(C)C)cc4oc3=O)cc21` (configuration not stated), the growth in the assay on HCT-15 colon was 46.2%; in the assay on HT29 colon, 72.4%; in the assay with SNB-75 CNS, 71.1%; in the assay on SNB-19 CNS, 48.2%; with U251 CNS, 48.3%; with PC-3 prostate, 34.8%. The growth in the assay with SK-MEL-5 melanoma was 18.8%; with UACC-62 melanoma it was 67.3%; with LOX IMVI melanoma, 43.2%; in the assay on SK-MEL-28 melanoma it was 103%; in the assay on SK-MEL-2 melanoma, 46.7%; in the assay on EKVX NSCLC, 35.3%. Moreover, the growth in the assay on SN12C renal is 72%; in the assay on TK-10 renal it was 12.2%; in the assay with ACHN renal, 47.4%; in the assay with CAKI-1 renal, 46.1%; with A498 renal, 14.2%; in the assay on CCRF-CEM leukemia it was 6.68% (active). The growth in the assay with MOLT-4 leukemia is -28.3% (active).
With `ClCc1ccc(-c2ccc(Cn3cnc4c(Cl)nc(Cl)nc43)cc2)cc1`, the growth with HCT-15 colon is -44.3% (active); in the assay with HT29 colon, 0.0492% (active); in the assay on SNB-75 CNS it was -26.9% (active); in the assay with SNB-19 CNS it was 0.603% (active); in the assay on U251 CNS, -79.2% (active); in the assay on PC-3 prostate, -95.6% (active). Further, the growth in the assay on SK-MEL-5 melanoma was -67.7% (active); in the assay on UACC-62 melanoma, -13.6% (active); with LOX IMVI melanoma, -70.8% (active); with SK-MEL-28 melanoma, -29.4% (active); in the assay with SK-MEL-2 melanoma, 46.1%; in the assay on EKVX NSCLC it was -57.9% (active). In addition, the growth in the assay on SN12C renal was 26.1%; in the assay on TK-10 renal, -67.8% (active); in the assay with ACHN renal it was -21% (active); in the assay with CAKI-1 renal, -98.8% (active); with CCRF-CEM leukemia, -31.1% (active); in the assay on MOLT-4 leukemia, 4.29% (active).
Turning to `O=C(N/N=C/c1ccc(Cl)cc1)c1cc(-c2cc3ccccc3o2)nn1-c1ccccc1`, the growth in the assay with HCT-15 colon was 93%; with HT29 colon, 107%; with SNB-75 CNS, 86.5%; in the assay on SNB-19 CNS, 94.5%; with U251 CNS, 96%; in the assay on PC-3 prostate, 89.6%. For the same compound, the growth in the assay with SK-MEL-5 melanoma is 56.3%; with UACC-62 melanoma, 83.7%; in the assay with LOX IMVI melanoma, 84.7%; with SK-MEL-28 melanoma it was 99.7%; in the assay on SK-MEL-2 melanoma, 91.2%; in the assay on EKVX NSCLC it was 89.6%. For the same compound, the growth in the assay on SN12C renal was 94.9%; with TK-10 renal, 94.8%; in the assay on ACHN renal, 93.5%; in the assay with CAKI-1 renal, 100%; in the assay on CCRF-CEM leukemia it was 95.6%; in the assay with MOLT-4 leukemia it was 78%.
Regarding `CCc1ccc(C2=C(O)C(=O)C(c3ccc(CC)cc3)=C(O)C2=O)cc1`, the growth was 6.42% (active) in the assay with HCT-15 colon; 0.54% (active) in the assay on HT29 colon; -16.9% (active) in the assay with SNB-75 CNS; 8.83% (active) in the assay on SNB-19 CNS; 1.63% (active) with U251 CNS; 6.64% (active) in the assay on PC-3 prostate. Moreover, the growth with SK-MEL-5 melanoma is -58.7% (active); in the assay on UACC-62 melanoma it was -44.1% (active); with LOX IMVI melanoma, 4.72% (active); in the assay with SK-MEL-28 melanoma, -19.2% (active); in the assay on SK-MEL-2 melanoma, -44.4% (active); in the assay with EKVX NSCLC, -15% (active). In addition, the growth was -6.25% (active) in the assay on SN12C renal; 0.57% (active) in the assay with UO-31 renal; 5.31% (active) with TK-10 renal; -9.41% (active) with ACHN renal; -31% (active) with A498 renal; -6.88% (active) in the assay with MOLT-4 leukemia.
On to `COc1cc2c(cc1OCCCCCN1CCN(c3ncnc4ccccc34)CC1)N=CC1CCCN1C2=O` (configuration not stated), for which the growth is 0.198% (active) with HCT-15 colon; 8.89% (active) with HT29 colon; -50.2% (active) in the assay with SNB-75 CNS; 12.6% in the assay on SNB-19 CNS; 2.18% (active) in the assay with U251 CNS; -38.6% (active) in the assay with PC-3 prostate. Further, the growth was -80.6% (active) in the assay with SK-MEL-5 melanoma; -90.4% (active) in the assay with UACC-62 melanoma; -49.2% (active) in the assay with LOX IMVI melanoma; -14.6% (active) in the assay on SK-MEL-28 melanoma; 1.29% (active) with SK-MEL-2 melanoma; -41.5% (active) in the assay with EKVX NSCLC. Further, the growth in the assay with SN12C renal was 1.92% (active); in the assay on TK-10 renal, -21.4% (active); in the assay on ACHN renal it was 1.61% (active); in the assay with CAKI-1 renal, -18.1% (active); in the assay on CCRF-CEM leukemia it was -37.2% (active); in the assay with MOLT-4 leukemia, 0.399% (active).
As for `COc1cc(C2CC(c3ccc(Cl)cc3)=NN2c2ccc(Cl)cc2)cc(OC)c1OC` (configuration not stated), the growth in the assay with HCT-15 colon was 91.2%; in the assay on HT29 colon, 94.7%; in the assay on SNB-75 CNS, 58.7%; with SNB-19 CNS, 88.1%; in the assay with U251 CNS it was 85.1%; in the assay on PC-3 prostate, 64.1%. In addition, the growth in the assay with SK-MEL-5 melanoma is 97.9%; in the assay with UACC-62 melanoma it was 77%; in the assay with LOX IMVI melanoma it was 99.8%; with SK-MEL-28 melanoma, 96.1%; in the assay on SK-MEL-2 melanoma, 98.8%; with SN12C renal, 88.4%. The growth was 77.1% with UO-31 renal; 98% with TK-10 renal; 86% with ACHN renal; 82.3% in the assay on CAKI-1 renal; 88% in the assay with A498 renal; 84.7% in the assay on CCRF-CEM leukemia. Moreover, the growth in the assay on MOLT-4 leukemia was 67.8%.
Consider `N#CCNC(=O)c1ccc(-c2ccnc(Nc3ccc(N4CCOCC4)cc3)n2)cc1`, for which the growth with HCT-15 colon is 20.7%; in the assay with HT29 colon, 24.2%; with SNB-75 CNS, -4.36% (active); in the assay with SNB-19 CNS, 50.8%; in the assay on U251 CNS it was 19.3%; in the assay on PC-3 prostate, 30.8%. In addition, the growth with SK-MEL-5 melanoma is 25.1%; in the assay on UACC-62 melanoma, 34%; in the assay on LOX IMVI melanoma it was 4.92% (active); in the assay on SK-MEL-28 melanoma it was 36.7%; in the assay on EKVX NSCLC, 43.9%; in the assay with SN12C renal, 31.5%. The growth in the assay on UO-31 renal was -60.4% (active); in the assay with TK-10 renal, -8.51% (active); in the assay with ACHN renal, 6.04% (active); in the assay with CAKI-1 renal, -5.7% (active); with A498 renal, -31.8% (active); in the assay on CCRF-CEM leukemia, 15.7%. Further, the growth in the assay on MOLT-4 leukemia is 7.11% (active).
